Three molecules from PubChem BioAssay (EPA / NIEHS) can be followed below.

Activity calls are given as the source filed them. The calls were made as follows: active = hit-call score of the fitted dose curve at least 0.9, where 1 is the maximum; inactive = score below 0.9.

Read-out in one assay: matrix metalloproteinase-10 (MMP10), MMP10 (gene 4319)
Kind of assay: LTEA_HepaRG_MMP10: Life Technologies and Expression Analysis (LTEA) Assay for matrix metalloproteinase-10 (MMP10) using HepaRG (AID 2283517). To be noted: mRNA level, 48 h; actives raise or lower the signal. The procedure, abridged: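 HepaRG, collagen I, ~100,000 cells/well; serum-free induction medium; 48 h exposure, duplicate, 8-pt half-log to 100 uM, 0.5% DMSO. Readout: TaqMan qRT-PCR, normalized to ACTB/GAPDH/POLR2A; bidirectional fit vs DMSO.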
Turning to `C1CNCCN1`, the outcome was inactive.
Consider `Nc1ccc(C(=O)O)cc1`, for which the molecule was classed as inactive.
Regarding `Cc1ccc([N+](=O)[O-])cc1N`, the molecule was called inactive.

Read-out in another assay: MYC, MYC (gene 4609)
The experiment in a line: LTEA_HepaRG_MYC: Life Technologies and Expression Analysis (LTEA) Assay for MYC using HepaRG (AID 2283518). The settings on record: mRNA level, 48 h; actives raise or lower the signal. An outline of the steps:
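qRT-PCR read-out of MYC transcript (Fluidigm TaqMan, housekeeping-normalized) after 48 h chemical exposure of HepaRG cells; eight concentrations, top 100 uM, half-log steps. Bidirectional curve fitting against 0.5% DMSO vehicle baseline.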
Turning to `C1CNCCN1`, the outcome was inactive.
The same measure, in the same setting: in the case of `Nc1ccc(C(=O)O)cc1` it was “inactive”.
Take `Cc1ccc([N+](=O)[O-])cc1N`: the result was inactive.

Read-out in a further assay: matrix metalloproteinase-3 (MMP3), MMP3 (gene 4314)
Kind of assay: LTEA_HepaRG_MMP3: Life Technologies and Expression Analysis (LTEA) Assay for matrix metalloproteinase-3 (MMP3) using HepaRG (AID 2283519). To be noted: mRNA level, 48 h; actives raise or lower the signal. The procedure, abridged:
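Differentiated human HepaRG cells, plated 48 h on collagen I, were exposed in duplicate for 48 h in serum-free induction medium to eight half-log concentrations up to 100 uM in 0.5% DMSO. MMP3 mRNA was quantified by TaqMan qRT-PCR, normalised to ACTB, GAPDH and POLR2A.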
Consider `C1CNCCN1`, for which the result was inactive.
The same measure, in the same setting: in the case of `Nc1ccc(C(=O)O)cc1` it was “inactive”; in that of `Cc1ccc([N+](=O)[O-])cc1N`, “inactive”.

Read-out in the next assay: Paternally Expressed 10 (PEG10), PEG10 (gene 23089)
Kind of assay: LTEA_HepaRG_PEG10: Life Technologies and Expression Analysis (LTEA) Assay for Paternally Expressed 10 (PEG10) using HepaRG (AID 2283520). To be noted: mRNA level, 48 h; actives raise or lower the signal. An outline of the steps: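 Differentiated HepaRG cells exposed 48 h in serum-free induction medium to eight half-log concentrations topping at 100 uM, 0.5% DMSO, in duplicate. PEG10 mRNA quantified by TaqMan qRT-PCR, normalized to ACTB, GAPDH and POLR2A; bidirectional fit versus DMSO.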
Regarding `C1CNCCN1`, the molecule was called inactive.
Consider `Nc1ccc(C(=O)O)cc1`, for which the molecule was called inactive.
On the same count and under the same terms, in the case of `Cc1ccc([N+](=O)[O-])cc1N` it was “inactive”.

Read-out in the next assay: Protein phosphatase 2A (PPP2R4), PTPA (gene 5524)
Kind of assay: LTEA_HepaRG_PPP2R4: Life Technologies and Expression Analysis (LTEA) Assay for Protein phosphatase 2A (PPP2R4) using HepaRG (AID 2283522). The settings on record: mRNA level, 48 h; actives raise or lower the signal. An outline of the steps:
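Differentiated human HepaRG cells in serum-free induction medium were exposed 48 h to 8 concentrations (top 100 µM, half-log steps, duplicate) in 0.5% DMSO. PPP2R4 mRNA was measured by TaqMan qRT-PCR, normalised to ACTB, GAPDH and POLR2A, and fitted bidirectionally versus DMSO.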
As to `C1CNCCN1`, the outcome was inactive.
The same measure, in the same setting: in the case of `Nc1ccc(C(=O)O)cc1` it was “inactive”; in that of `Cc1ccc([N+](=O)[O-])cc1N`, “inactive”.

Read-out in a further assay: Phosphatase and tensin (PTEN), PTEN (gene 5728)
The experiment in a line: LTEA_HepaRG_PTEN: Life Technologies and Expression Analysis (LTEA) Assay for Phosphatase and tensin (PTEN) using HepaRG (AID 2283523). To be noted: mRNA level, 48 h; actives raise or lower the signal. An outline of the steps:
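Differentiated human HepaRG cells, plated 48 h then switched to serum-free induction medium, were exposed in duplicate for 48 h to eight half-log concentrations up to 100 uM in 0.5% DMSO. PTEN mRNA measured by TaqMan qRT-PCR, normalized to ACTB/GAPDH/POLR2A, bidirectional fit versus DMSO.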
On to `C1CNCCN1`, for which the call was inactive.
Same read-out and setting: for `Nc1ccc(C(=O)O)cc1` the value was “inactive”; for `Cc1ccc([N+](=O)[O-])cc1N`, “inactive”.

Read-out in another assay: solute carrier (SLC22A1), SLC22A1 (gene 6580)
The experiment in a line: LTEA_HepaRG_SLC22A1: Life Technologies and Expression Analysis (LTEA) Assay for solute carrier (SLC22A1) using HepaRG (AID 2283524). The settings on record: mRNA level, 48 h; actives raise or lower the signal. The procedure, abridged: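 Human HepaRG cells were plated 48 h, switched to serum-free induction medium, then exposed in duplicate for 48 h to 8-point half-log series from 100 uM in 0.5% DMSO. SLC22A1 mRNA measured by qRT-PCR, normalized to ACTB/GAPDH/POLR2A, fitted bidirectionally versus DMSO.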
Turning to `C1CNCCN1`, the molecule was classed as inactive.
Still for that read-out and setting: for `Nc1ccc(C(=O)O)cc1` the value was “inactive”; for `Cc1ccc([N+](=O)[O-])cc1N`, “inactive”.

Read-out in another assay: Pyruvate Dehydrogenase Kinase 4 (PDK4), PDK4 (gene 5166)
Kind of assay: LTEA_HepaRG_PDK4: Life Technologies and Expression Analysis (LTEA) Assay for Pyruvate Dehydrogenase Kinase 4 (PDK4) using HepaRG (AID 2283525). The settings on record: mRNA level, 48 h; actives raise or lower the signal. An outline of the steps:
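Differentiated human HepaRG cells, pre-cultured 48 h, were exposed in duplicate for 48 h in serum-free induction medium to eight half-log concentrations up to 100 uM in 0.5% DMSO. PDK4 mRNA was quantified by qRT-PCR, normalized to ACTB, GAPDH and POLR2A, bidirectional fitting versus DMSO.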
Turning to `C1CNCCN1`, the molecule was called inactive.
On the same count and under the same terms, for `Nc1ccc(C(=O)O)cc1` the value was “inactive”; for `Cc1ccc([N+](=O)[O-])cc1N`, “inactive”.

Read-out in another assay: NAD(P)H dehydrogenase [quinone] 1 (NQO1), NQO1 (gene 1728)
Kind of assay: LTEA_HepaRG_NQO1: Life Technologies and Expression Analysis (LTEA) Assay for NAD(P)H dehydrogenase [quinone] 1 (NQO1) using HepaRG (AID 2283526). To be noted: mRNA level, 48 h; actives raise or lower the signal. An outline of the steps: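 Differentiated human HepaRG cells in serum-free induction medium, dosed in duplicate for 48 h at 8 half-log concentrations up to 100 uM in 0.5% DMSO. NQO1 mRNA by qRT-PCR normalized to ACTB, GAPDH, POLR2A; bidirectional fit versus DMSO baseline.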
Turning to `C1CNCCN1`, the molecule was classed as inactive.
Still for that read-out and setting: for `Nc1ccc(C(=O)O)cc1` the value was “inactive”; for `Cc1ccc([N+](=O)[O-])cc1N`, “inactive”.
